Experimental data taken from the supplement of paper PMC6555819.

What follows are sequences tested on PPARg:RXRa 30nM:10nM, anti-RXR (NR concentration 30 nM, RXRa partner concentration 10 nM) (assay: PBM binding z-score (relative to random genomic background probes); higher = stronger binding; sequences stand for … in GC…GCGATTGACAGCGTAGAATGAAGG).
Procedure, shortened: (§1)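 Custom Agilent 4×180K protein-binding microarrays carried double-stranded probes, each with a 34-nt variable region. These regions held direct-repeat seeds, single-nucleotide variants, half-site ablations and random human genomic background sequences. Ligand-free nuclear receptor dimers were incubated on the arrays for 1 h, antibodies against each partner (one per run) detected binding, and scanned fluorescence was regression-normalized. Binding z-scores take the random background probes as reference.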
CACCCTAGGTCAGGGCCAGTATAGGAGGAACGTT showed a PBM binding z-score of -0.0218. CGAACTAGATCAAGGACAGTGAATCTCCGCACGC showed a PBM binding z-score of -0.423. In the case of ATACCAAGGTGATCGTGACGTCGTTGATACTAAC, the PBM binding z-score is reported as -0.0759. Sequence CCGACTGGAGCAAGGTTACCATAACGCACAGCCA has a PBM binding z-score of 0.181. With CCTACTGGGACAAAGGTCATTGATTCCAATGCTC the PBM binding z-score was 12.2. Work on CCATACAGGTGAGAAGGTAACTCAGCCTCGATTA yielded a PBM binding z-score of 0.288. ATACCAAGGTGATCGTGAGGTCGTTGATACTAAC was tested, and the PBM binding z-score was 0.0505. With TTCCCAAGGTGAAAGGTCGTTGATGCACGCCTTG the PBM binding z-score was 6.2. Work on TAGCCTCGGTCATGGGCCAGTATACCACGCGAAC yielded a PBM binding z-score of -0.674. CCTTACGGGTCACTCCAGGTTATCGCATCGGAGT gave a PBM binding z-score of 0.874. TCTAGCAGGCCAGAGGGTCACTAAAGAGGTACGG gave a PBM binding z-score of 1.97. In the case of TCTTGTAGATCAAGCAGGTTAAGAAGGCCTGAGT, the PBM binding z-score is reported as 2.45. Work on GTACCAATGTGAATAGGTCGTTGATGAGTAGGCG yielded a PBM binding z-score of -0.118. ACAGCCAGGTGATGAAGGTAACTCAGGCTATCAT gave a PBM binding z-score of -0.229. For CGAACGAGGGCACGAGTTGATAGCAAATGCCGAT, the PBM binding z-score was 0.448. With TCGAGTAGGTTATGGGCATTCAGAATGGCGTCGA the PBM binding z-score was 0.906. With TCTGCTAGGTCAACGACGGTCAGCTAATCTGCTA the PBM binding z-score was 1.76. TGGATGAGGTTATAAGATCAGGGAACGTTGCAAA showed a PBM binding z-score of 0.844.

What follows are sequences tested on PPARg:RXRa 90nM:30nM, anti-RXR (NR concentration 90 nM, RXRa partner concentration 30 nM) in the same assay as above.
Procedure, shortened: as §1
TTACTAAGGTGAAGGTCGTTGATCCCTCTGTAGA was tested, and the PBM binding z-score was 7.51. AGATGTAGGTTAAGGGTCATTCAGGTTGGTTCGC was tested, and the PBM binding z-score was 10.7. CCGACTGGGCCATCAGGTCATTGATATCAACGTT showed a PBM binding z-score of 1.85. For CAAACTAGGACACGAAAGGTCAAAGTCGAATGAC, the PBM binding z-score was 5.63. CCTAGCAGGCCAGGGTAACTCAAGCATTTCGCTT showed a PBM binding z-score of -0.605. Sequence TCTAGTTGGTCAAAGCTCACACACTCGAAATGCG has a PBM binding z-score of 4.23. Sequence TCTTGTAGATCAACAGGAGGTTAAGACAGATCGA has a PBM binding z-score of 2.07. TCTAGTTGCTCAAAGGTCACACACTCGAAATGCG was tested, and the PBM binding z-score was 6.91. Sequence TCTGCTAGGTCAACGATGGACAGCTAATCTGCTA has a PBM binding z-score of 2.56. For GCTGCTAGGTCAGGTTTGTCAGCTAACGGGTACG, the PBM binding z-score was 0.389. CCTGCTGGGTCAATGGTCAGCTAAAGCAGCTCGC gave a PBM binding z-score of 3.72. In the case of GCAGACAAGTGAAACGCAGGTAACTCAGGGTGGC, the PBM binding z-score is reported as -0.468. For TCGAGTAGGTTACCAATGGGGCGTTCAGCTTTCT, the PBM binding z-score was 1.03. Work on CCTCGGAGGCCAACAGGAGGTCAGAGCTGCCAGA yielded a PBM binding z-score of -0.26. Work on GTACCAAAGTGAATAGGTCGTTGATGAGTAGGCG yielded a PBM binding z-score of -0.0827. For GCTCGGAGGACAAGGTCAGAGTTTTGTCCGTAGA, the PBM binding z-score was 0.859. Sequence TAGCCTAGGCCAGATCGGGCCAGTATACGCTATA has a PBM binding z-score of -1.05. GCGACTGGGGCAAAGCAGGTTACCTTAAGGTTGG was tested, and the PBM binding z-score was 0.437. With GCATATAGGTAATACAAGGTGAAAGTGCGATTGT the PBM binding z-score was 2. For CCTACTGGGCCACGAAAGGTCATTGAATCAGTGA, the PBM binding z-score was 4.03. TCGAGTAGGATACCAATGGGGCATTCAGCTTTCT was tested, and the PBM binding z-score was 0.306. With TCTGCTAGGTCAACGATGGTCAGCTAATCTGCTA the PBM binding z-score was 2.48. For CACCCTAGGTCAGGGCCAGTATAGGAGGAACGTT, the PBM binding z-score was 0.354. In the case of CGAACTAGATCAAGGACAGTGAATCTCCGCACGC, the PBM binding z-score is reported as -0.36. ATACCAAGGTGATCGTGACGTCGTTGATACTAAC showed a PBM binding z-score of 0.172. CCGACTGGAGCAAGGTTACCATAACGCACAGCCA showed a PBM binding z-score of 0.892. For CCTACTGGGACAAAGGTCATTGATTCCAATGCTC, the PBM binding z-score was 11.7. CCATACAGGTGAGAAGGTAACTCAGCCTCGATTA was tested, and the PBM binding z-score was 1.26. In the case of ATACCAAGGTGATCGTGAGGTCGTTGATACTAAC, the PBM binding z-score is reported as 0.47. With TTCCCAAGGTGAAAGGTCGTTGATGCACGCCTTG the PBM binding z-score was 7.54. With TAGCCTCGGTCATGGGCCAGTATACCACGCGAAC the PBM binding z-score was -0.0831. In the case of CCTTACGGGTCACTCCAGGTTATCGCATCGGAGT, the PBM binding z-score is reported as 2.38. TCTAGCAGGCCAGAGGGTCACTAAAGAGGTACGG showed a PBM binding z-score of 2.41. In the case of TCTTGTAGATCAAGCAGGTTAAGAAGGCCTGAGT, the PBM binding z-score is reported as 1.9. GTACCAATGTGAATAGGTCGTTGATGAGTAGGCG was tested, and the PBM binding z-score was -0.255. ACAGCCAGGTGATGAAGGTAACTCAGGCTATCAT showed a PBM binding z-score of -0.315. CGAACGAGGGCACGAGTTGATAGCAAATGCCGAT gave a PBM binding z-score of 1.44. Work on TCGAGTAGGTTATGGGCATTCAGAATGGCGTCGA yielded a PBM binding z-score of 1.13. With TCTGCTAGGTCAACGACGGTCAGCTAATCTGCTA the PBM binding z-score was 2.26. TGGATGAGGTTATAAGATCAGGGAACGTTGCAAA showed a PBM binding z-score of 1.35.
